# Source: PubChem BioAssay
# This is a sample that favours compounds with a hit; in the whole collection about 0.82% have one here.
# BioA inh – blocks M. tuberculosis BioA enzyme activity; purified M. tuberculosis BioA enzyme, plate reader; inhibition, % at 9.99 µM; 360,000 tested, 0.096% active; in the data active = inhibition above about 40%; inconclusive = no clear call, values can overlap the other calls
# RecA intein inh – Mtb RecA intein splicing inhibition | P9WHJ3 | cell-free RecA intein splicing, fluorescence | inhibition, % (test concentration not listed) | 290,000 tested, 0.75% active; in the data active = inhibition above about 30%; inconclusive = no clear call, values can overlap the other calls;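 also: 0% = vehicle wells and 100% = reference inhibitor control wells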
# Rv3671c protease – inhibitors of M. tuberculosis serine protease Rv3671c | 320,000 tested, 0.048% active | P9WHR9 | inhibition, % at 5.96 µM; in the data active = inhibition above about 38%;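 also: extracellular domain of Rv3671c used as enzyme; 0% = enzyme with DMSO and 100% = no enzyme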
# Mtb UGM inh – Mtb UDP-galactopyranose mutase inhibition | inhibition, % at 10 µM | purified UGM, fluorescence polarization probe displacement | 320,000 tested, 0.06% active | AID 504406; in the data active = inhibition above about 10%, passing the limit was not always enough; inconclusive = no clear call, values can overlap the other calls
# Target sequence (P9WIQ1 whole entry, looked up): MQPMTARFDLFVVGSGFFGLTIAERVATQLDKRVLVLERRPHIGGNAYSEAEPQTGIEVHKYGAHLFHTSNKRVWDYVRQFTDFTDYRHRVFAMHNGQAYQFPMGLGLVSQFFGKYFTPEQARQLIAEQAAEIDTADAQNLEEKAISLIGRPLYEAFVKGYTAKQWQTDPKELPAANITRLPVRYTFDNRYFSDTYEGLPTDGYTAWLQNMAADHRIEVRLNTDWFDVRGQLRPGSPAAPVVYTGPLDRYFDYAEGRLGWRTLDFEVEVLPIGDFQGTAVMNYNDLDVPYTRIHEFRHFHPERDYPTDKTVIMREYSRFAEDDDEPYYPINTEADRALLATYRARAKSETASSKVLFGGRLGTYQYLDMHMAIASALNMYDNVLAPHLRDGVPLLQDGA
# Y pestis TopoI – Y. pestis Topo-I inhibition via cleavage products | Y. pestis Topo-I cleavage product accumulation, plate reader | 360,000 tested, 0.064% active | activity, % at 10 µM; in the data active = activity above about 50%, passing the limit was not always enough; inconclusive = no clear call, values can overlap the other calls
# FadD28 binding – M. tuberculosis FadD28 bisubstrate binding inhibition; FadD28 bisubstrate probe binding, fluorescence polarization; inhibition, % at 12.5 µM; 360,000 tested, 0.22% active; in the data active = inhibition above about 8.5%, passing the limit was not always enough; inconclusive = no clear call, values can overlap the other calls
# * marks the source's active call; other numbers are inactive results; ? = inconclusive; . = no result given.
SMILES,BioA inh,RecA intein inh,Rv3671c protease,Mtb UGM inh,Y pestis TopoI,FadD28 binding
COc1ccc(-c2cnc3c(c2)C(=O)N([C@@H](C)CO)C[C@@H](C)[C@@H](CN(C)C(=O)Cc2ccncc2)O3)cc1,1,.,.,.,.,.
C[C@H]1CN([C@@H](C)CO)C(=O)c2cccc(NC(=O)Nc3ccc(C(F)(F)F)cc3)c2O[C@@H]1CN(C)Cc1ccc(-c2ccccc2)cc1,-1,.,.,.,.,.
COc1ccc(NC(=O)Nc2ccc3c(c2)C(=O)N([C@@H](C)CO)C[C@@H](C)[C@@H](CN(C)C(=O)Nc2ccc4c(c2)OCO4)OCCCC[C@@H](C)O3)cc1,0,.,.,.,.,.
O=C1c2cc([N+](=O)[O-])ccc2-c2ncccc21,.,46*,-5,1,-4,-1
CO[C@@H]1CN(C)C(=O)c2ccc(NC(C)=O)cc2OC[C@H](C)N(C(=O)C2CC2)C[C@H]1C,2,.,.,.,.,.
COC(=O)C[C@H]1CC[C@H]2[C@@H](COC[C@H](O)CN2C(=O)Nc2cccc(F)c2)O1,4,.,.,.,.,.
CN(C)C(=O)Oc1cccc(OCc2n(C)c3ccccc3[n+]2C)c1,-2,-1,-2,-1,-2,-3
CC(C)CC#Cc1ccc2c(c1)O[C@@H](CN(C)C(=O)CC1CC1)[C@H](C)CN([C@H](C)CO)S2(=O)=O,4,.,.,.,.,.
COc1ccc(-c2ccc3c(c2)[C@@H]2[C@@H](CCN2S(=O)(=O)c2ccccc2F)[C@@H](CO)N3C)cc1,2,.,.,.,.,.
CCNC(=O)C[C@@H]1CC[C@@H]2[C@H](COC[C@@H](O)CN2C(=O)Nc2ccc3c(c2)OCO3)O1,3,.,.,.,.,.
CCOC(=O)C1CCCN(C(=O)c2cc(Nc3ccc(OC)cc3)nc3ccccc23)C1 (centres undefined),1,0,7,-1,-14,22*
COc1cc2c(cc1OC)C(C1C(=O)CC(C)(C)CC1=O)N(C(=O)CCl)CC2 (centres undefined),.,-7,-11,-3,-3,-2
CN(C1=C(NC(=O)c2ccc(Cl)cc2)C(=O)c2ccccc2C1=O)c1ccccc1,.,43*,1,-3,-6,2
O=C(O)c1cc(-c2ccc(/C=C3\NC(=O)N(c4ccc(Cl)cc4)C3=O)o2)ccc1Cl,.,-37,5,1,5,10*
C[C@H]1CN([C@@H](C)CO)C(=O)Cc2cc(NS(C)(=O)=O)ccc2O[C@H]1CN(C)S(=O)(=O)c1ccc(F)cc1,0,.,.,.,.,.
CCN(CC)C(=O)c1sc(NC(=O)Cc2cccs2)c(C#N)c1C,0,6,3,-1,1,-2
Cc1ccccc1C1CC(=O)Oc2cc(O)ccc21 (centres undefined),-6,.,.,.,9,13*
COc1cccc(NC(=S)/C(=C(\[O-])c2ccc(C)c([N+](=O)[O-])c2)[n+]2ccccc2)c1,.,37*,-8,1,0,-3
Oc1ccc(O)c(C=NNC(=S)NC2CC3CC2C2C=CCC32)c1 (centres undefined),0,.,.,.,-15,18*
C[C@@H]1CN([C@H](C)CO)C(=O)CCCn2cc(nn2)CO[C@@H]1CN(C)S(=O)(=O)c1ccc(-c2ccccc2)cc1,-1,.,.,.,.,.
Cc1ccc(S(=O)(=O)Nc2cccc3c2O[C@H](CN(C)C(=O)Nc2ccc(F)cc2)[C@@H](C)CN([C@@H](C)CO)C3=O)cc1,2,.,.,.,.,.
O=C(Oc1ccc(N(C(=O)c2ccncc2)S(=O)(=O)c2ccc(F)cc2)cc1)c1ccncc1,4,13,9,1,8,0
O=C(COC(=O)CN1C(=O)NC2(CCCC2)C1=O)NCc1ccc(Cl)cc1Cl,.,.,-1,11*,-4,-3
COc1cc(NC(=O)Cn2ncc(Cl)c(Cl)c2=O)c(C)cc1[N+](=O)[O-],.,53*,.,.,-11,-2
COC(=O)[C@@H]1[C@@H](C(=O)OC)C2(c3ccccc3-c3ccccc32)N(c2ccc(Cl)cc2)N1C#N,-2,51*,-14,0,8,0
SMILES,BioA inh,RecA intein inh,Rv3671c protease,Mtb UGM inh,Y pestis TopoI,FadD28 binding
Cc1noc2ncnc(Sc3ccc(Cl)cc3)c12,-4,13,-3,2,4,-2
O=C(Cc1cccs1)Nc1cc(SCCO)cc([N+](=O)[O-])c1,.,-7,3,11*,-7,-2
COc1ccc(-c2csc(Nc3ccc(S(=O)(=O)Nc4cc(C)on4)cc3)n2)cc1,.,10,7,4,1,10*
C[C@@H]1CN([C@H](C)CO)C(=O)Cc2cc(NC(=O)CCC(F)(F)F)ccc2O[C@@H]1CN(C)Cc1ccc(-c2ccccc2)cc1,1,.,.,.,.,.
O=C(CN1C(=O)/C(=C\c2ccco2)SC1=S)Nc1ccc(O)cc1C(=O)O,2,14,6,-2,-17,36*
C[C@@H](NC(=O)C[C@@H]1C[C@@H]2c3cc(NS(C)(=O)=O)ccc3O[C@@H]2[C@H](CO)O1)c1ccccc1,-1,.,.,.,.,.
CCCCCC(=O)Nc1cc(S(=O)(=O)O)cc2cc(S(=O)(=O)O)cc(O)c12,.,.,.,.,-9,35*
C[C@@H]1CN([C@@H](C)CO)C(=O)Cc2cc(NC(=O)C3CC3)ccc2O[C@H]1CN(C)Cc1ccc(C(=O)Nc2ccccc2N)cc1,3,.,.,.,.,.
CC(Oc1cc2oc(=O)c3c(c2cc1Cl)CCC3)C(=O)NCc1ccccn1 (centres undefined),63*,-3,-8,-2,10,-1
COc1cc(/C=C2/C(=O)c3cccc([N+](=O)[O-])c3C2=O)c(Br)cc1O,.,.,7,1,-31,10*
COc1ccc(NC(=O)N[C@H]2CC[C@H](CC(=O)NC3CCC3)O[C@H]2CO)cc1,-4,.,.,.,.,.
O=C(C[C@H]1CC[C@@H]2[C@H](COC[C@@H](O)CN2Cc2ccc3c(c2)OCO3)O1)N1CCOCC1,1,.,.,.,.,.
COc1cccc(-c2cn(CC[C@H]3CC[C@@H](NS(=O)(=O)Cc4ccccc4)[C@@H](CO)O3)nn2)c1,-4,.,.,.,.,.
O=C(CSC1=NCCS1)Nc1ccc(S(=O)(=O)NC2CCCCC2)cc1,3,42*,1,-1,3,-3
CCCOc1ccc(C(=O)Nc2ccc(S(=O)(=O)N3C[C@@H]4C[C@@H](C3)c3cccc(=O)n3C4)cc2)cc1,-1,.,-12,-1,67*,-4
COC(=O)C[C@H]1CC[C@@H]2[C@H](COc3ccc(NC(=O)c4ccccc4F)cc3C(=O)N2C)O1,1,.,.,.,.,.
Cc1ccc(-c2cc(-c3ccc(C)cc3)[n+](-c3ccc(C(=O)[O-])cc3)c(-c3ccc(C)cc3)c2)cc1,6,40*,-3,-2,13,-3
C[C@H](CO)N1C[C@H](C)[C@@H](CN(C)C(=O)c2ccncc2)OCCCC[C@H](C)Oc2ccc(NS(=O)(=O)c3ccc(F)cc3)cc2C1=O,1,.,.,.,.,.
CO[C@H]1CN(C)C(=O)c2ccc(NC(C)=O)cc2OC[C@@H](C)N(C(=O)C2CCOCC2)C[C@@H]1C,0,.,.,.,.,.
C[C@H](CO)N1C[C@H](C)[C@H](CN(C)C(=O)C2CCC2)Oc2ncc(-c3ccc(F)cc3)cc2C1=O,7,.,.,.,.,.
CN(c1ccccc1)S(=O)(=O)c1ccc(C(=O)NCc2ccc(F)cc2)cc1,0,.,-5,-3,9,-2
COc1cc(NS(=O)(=O)c2ccc(Nc3nc(-c4cccc([N+](=O)[O-])c4)cs3)cc2)nc(OC)n1,2,11,-21,1,-8,17*
CO[C@@H]1CN(C)C(=O)c2ccc(NC(=O)c3ccccc3F)cc2OC[C@@H](C)N(C(=O)c2ccccc2F)C[C@H]1C,-1,.,.,.,.,.
CCNC(=O)C[C@@H]1CC[C@H]2[C@@H](COC[C@@H](O)CN2C(=O)Nc2ccc3c(c2)OCO3)O1,-1,.,.,.,.,.
Cc1ccc2c(c1)Oc1ccc(NC(=O)CCl)cc1C(=O)N2,.,60*,-7,2,-3,-5
CCCC(=O)Nc1ccc2c(c1)OC[C@@H](C)N(Cc1ccncc1)C[C@H](C)[C@@H](OC)CN(C)C2=O,-4,.,.,.,.,.
